In all, about 33,000 sequences were measured (“e-score”: median about -0.053, highest 2% from about 0.38 on). The sample holds the highest values, similar sequences and a random draw of the others, so the mix is not that of the screen.
Biological target: T1, SIX1 homeodomain (reference allele) (human, UniProt Q15475 108-198)
T1 sequence: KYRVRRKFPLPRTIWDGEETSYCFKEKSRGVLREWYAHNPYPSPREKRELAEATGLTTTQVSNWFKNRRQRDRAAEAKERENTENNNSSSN
Experiment: universal protein binding microarray; Universal all-10-mer PBM (8x60K, AMADID 030236), 300 nM GST-tagged protein, Alexa Fluor 488 anti-GST; buffer, salt, pH and temperature not stated (as in Berger); high values mean tight binding
Settings: protein: ivt; tags: N-terminal GST; dsDNA, one strand shown
Procedure, shortened: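 Binding was expressed as 8-mer E-scores calculated with the Universal PBM Analysis Suite. The GST-tagged homeodomains, made by in vitro transcription/translation, were applied in duplicate at 300 nM final concentration to universal 'all 10-mer' protein binding microarrays (8×60K format).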

Sequence	binding signal
ATAGGATG	0.211 ± 0.00535 E-score
ATCCCCGG	0.307 ± 0.0247 E-score
ATCGCCGA	0.19 ± 0.0306 E-score
CGAATCCA	0.1647 ± 0.00129 E-score
ACCCCGTA	0.209 ± 0.0622 E-score
AATACCCT	0.384 ± 0.0168 E-score
AGTAGTAT	0.349 ± 0.0523 E-score
ACAACACC	0.23 ± 0.0178 E-score
CCGTAATC	0.169 ± 0.00918 E-score
CAGATGAG	0.203 ± 0.0236 E-score
ATCCGAGC	0.24 ± 0.00809 E-score
CCGCGATC	0.354 ± 0.0349 E-score
GCCGGATA	0.409 ± 0.0137 E-score
CTGATCCC	0.416 ± 0.02 E-score
TAATCTCA	0.186 ± 0.0184 E-score
ATACTCTA	0.268 ± 0.0991 E-score
AATACCAA	0.278 ± 0.0235 E-score
AGATACAG	0.246 ± 0.0181 E-score
ATACCACA	0.3 ± 0.00694 E-score
GATAACTA	0.154 ± 0.00881 E-score
ACCCTTCT	0.224 ± 0.046 E-score
ATAATATG	0.27 ± 0.0724 E-score
CCGATCAG	0.24 ± 0.0341 E-score
AATATGTG	0.197 ± 0.0339 E-score
ATATCCAT	0.389 ± 0.0181 E-score

Sequence	binding signal
CGATACGA	0.39752 ± 0.00029 E-score
CCGGGTGA	0.201 ± 0.0475 E-score
GTACACGA	0.165 ± 0.0933 E-score
ATATAAGG	0.189 ± 0.0368 E-score
CTATCATA	0.341 ± 0.0419 E-score
ACTATCCT	0.318 ± 0.0157 E-score
CCCCATCG	0.152 ± 0.0278 E-score
CCGGCGGA	0.24 ± 0.0642 E-score
TACCTCGA	0.159 ± 0.0128 E-score
CACTCCGG	0.195 ± 0.0209 E-score
TATCGATA	0.342 ± 0.0612 E-score
CCAGGGTA	0.221 ± 0.0174 E-score
ATATAACG	0.2329 ± 0.00214 E-score
ATCCCATA	0.351 ± 0.0216 E-score
AACGATAC	0.435 ± 0.0105 E-score
GTATCGAA	0.43 ± 0.00911 E-score
GATACATC	0.4297 ± 0.000849 E-score
CGGTATTA	0.368 ± 0.031 E-score
ATCCTGTC	0.228 ± 0.0128 E-score
CTATACTA	0.168 ± 0.0897 E-score
ATACCTTA	0.385 ± 0.0525 E-score
CGGTATAA	0.294 ± 0.0192 E-score
GGTGTAAA	0.198 ± 0.028 E-score
ATACATGA	0.231 ± 0.0327 E-score
ATCGAAGA	0.293 ± 0.0315 E-score

Sequence	binding signal
GAGACGCC	0.155 ± 0.0256 E-score
ATAGCCAT	0.218 ± 0.0172 E-score
CGATCACA	0.273 ± 0.0408 E-score
ATACCGCC	0.418 ± 0.0211 E-score
ATATGGTA	0.256 ± 0.011 E-score
CCGGTGTC	0.431 ± 0.0182 E-score
AGGATACG	0.386 ± 0.0183 E-score
CCTTGTGA	0.164 ± 0.0725 E-score
CTCATATC	0.31 ± 0.0778 E-score
AGATCCCG	0.302 ± 0.0627 E-score
ATTGAATA	0.196 ± 0.0188 E-score
CTGGGATA	0.266 ± 0.0214 E-score
CCGGATCA	0.454 ± 0.013 E-score
ACACGATC	0.266 ± 0.019 E-score
GATATGTA	0.383 ± 0.0265 E-score
TATAAATA	0.16 ± 0.095 E-score
GATCTCCC	0.361 ± 0.00166 E-score
ATGACACC	0.4711 ± 0.00199 E-score
CATATACG	0.24 ± 0.0369 E-score
GATACGCC	0.4525 ± 0.00258 E-score
ATCATGAC	0.197 ± 0.0404 E-score
GAGGACAC	0.222 ± 0.0132 E-score
ACGATCCT	0.347 ± 0.0269 E-score
AATACTTC	0.2 ± 0.116 E-score
GAACAATA	0.2 ± 0.0128 E-score

Sequence	binding signal
AATGGTGT	0.287 ± 0.00727 E-score
TACTCGGA	0.162 ± 0.0415 E-score
ATGGTATA	0.336 ± 0.0339 E-score
GAGTATCA	0.47 ± 0.0248 E-score
ACATTATC	0.165 ± 0.0505 E-score
CTCATACC	0.171 ± 0.00583 E-score
ACTGATAT	0.442 ± 0.0273 E-score
CATCGAAG	0.178 ± 0.0656 E-score
TATCCACA	0.326 ± 0.0288 E-score
GTGTGAGA	0.245 ± 0.029 E-score
GATATTGA	0.287 ± 0.088 E-score
ATCGCTTG	0.156 ± 0.032 E-score
ACTAGGAT	0.187 ± 0.0427 E-score
CCCTTCGG	0.2259 ± 0.00107 E-score
CCGGTATC	0.465 ± 0.014 E-score
ATCACTGA	0.243 ± 0.0373 E-score
GTATAGAA	0.215 ± 0.0496 E-score
GGATAGAC	0.151 ± 0.00296 E-score
GATAGGAC	0.22 ± 0.0517 E-score
CTTAACAC	0.151 ± 0.0479 E-score
ACGATATG	0.417 ± 0.0227 E-score
ATGTATCA	0.448 ± 0.011 E-score
GGTATTAC	0.385 ± 0.0216 E-score
ATCTTCGA	0.193 ± 0.0484 E-score
CGTCTAAG	0.193 ± 0.0194 E-score

Sequence	binding signal
CAAAGATC	0.209 ± 0.0122 E-score
CGATATTC	0.317 ± 0.0233 E-score
ATGATACA	0.449 ± 0.0144 E-score
ATCATGAG	0.23 ± 0.0357 E-score
GGATTAAA	0.231 ± 0.111 E-score
ATTATCAA	0.165 ± 0.0524 E-score
ATACCAGC	0.3035 ± 0.00134 E-score
ACACCGTC	0.262 ± 0.00999 E-score
CGGGATAA	0.17 ± 0.0308 E-score
ACACGACT	0.162 ± 0.0387 E-score
CATACCAG	0.171 ± 0.0153 E-score
AAGGATCA	0.383 ± 0.00738 E-score
AAGCGATC	0.239 ± 0.00546 E-score
CGATAATA	0.328 ± 0.0401 E-score
ATCCAGGG	0.236 ± 0.0104 E-score
TAGTGTCA	0.245 ± 0.0279 E-score
ACTCATAT	0.25 ± 0.0849 E-score
GTATAAAA	0.246 ± 0.0491 E-score
CTATCATC	0.34 ± 0.0172 E-score
AGTATTAG	0.301 ± 0.0212 E-score
ATCTCTTG	0.224 ± 0.039 E-score
GATCTGGC	0.295 ± 0.0253 E-score
GGATTACA	0.18 ± 0.0206 E-score
TATCCAGA	0.3343 ± 0.00221 E-score
ACTACGAT	0.1669 ± 0.00123 E-score

Sequence	binding signal
GATCTGCA	0.258 ± 0.0208 E-score
ACGATACG	0.4317 ± 0.000841 E-score
CGGTGTAG	0.297 ± 0.025 E-score
GATTAGAA	0.184 ± 0.0514 E-score
ATCCCCTC	0.387 ± 0.0304 E-score
ATAGGGGA	0.287 ± 0.00909 E-score
ACATATAT	0.252 ± 0.0998 E-score
TAGGATAA	0.21 ± 0.0705 E-score
ATAGGGAT	0.395 ± 0.00975 E-score
ACCCAATA	0.158 ± 0.0255 E-score
ACAGATAG	0.208 ± 0.0152 E-score
GATAGGGA	0.376 ± 0.00884 E-score
GTATATAA	0.245 ± 0.0101 E-score
ATCAGATC	0.394 ± 0.0295 E-score
AGCTGATA	0.357 ± 0.0301 E-score
ATCAAGCA	0.174 ± 0.047 E-score
CATACCTA	0.174 ± 0.0329 E-score
GGCGATAC	0.4435 ± 0.00237 E-score
GAAGACAC	0.21 ± 0.0292 E-score
ATCATGCC	0.244 ± 0.0171 E-score
TAGGGATA	0.41 ± 0.00754 E-score
ATCCCGCC	0.27 ± 0.00284 E-score
CGATACAG	0.313 ± 0.044 E-score
AATAATAC	0.345 ± 0.0992 E-score
AGATCAAT	0.3827 ± 0.00302 E-score

Sequence	binding signal
CCATTATA	0.177 ± 0.0248 E-score
ATCACGAC	0.18 ± 0.0119 E-score
ATACGATA	0.419 ± 0.0297 E-score
AGTATTAC	0.188 ± 0.0763 E-score
GATGATCC	0.45356 ± 0.000438 E-score
ATCAAGTA	0.234 ± 0.0311 E-score
CCAGATCC	0.332 ± 0.0766 E-score
CCAGATAC	0.409 ± 0.0168 E-score
TATCCGGA	0.3912 ± 0.000898 E-score
GGGCTATA	0.2005 ± 0.00146 E-score
AATACTAC	0.181 ± 0.00602 E-score
GCTGACAC	0.246 ± 0.0761 E-score
AATGATAG	0.309 ± 0.0717 E-score
AGTGTCAC	0.253 ± 0.0143 E-score
TGTATTAA	0.275 ± 0.027 E-score
GTGTCAAA	0.311 ± 0.019 E-score
GATCACGA	0.273 ± 0.0518 E-score
ATCTCGGC	0.164 ± 0.0197 E-score
AGATCCTC	0.329 ± 0.0109 E-score
TATATTGA	0.258 ± 0.0428 E-score
GATCCGTA	0.383 ± 0.00781 E-score
CCGTCTCG	0.232 ± 0.00359 E-score
AATATGGT	0.177 ± 0.105 E-score
CGTATCAC	0.484 ± 0.00135 E-score

— article PMC10668032, “Altered binding affinity of SIX1-Q177R correlates with enhanced WNT5A and WNT pathway effector expression in Wilms tumor”
